The entries come from a sample that favours hits as a whole.
Dicer inh – inhibitors of Dicer pre-microRNA processing, primary screen, biochemical, cat-ELCCA, chemiluminescence | z-score at 25 µM | Endoribonuclease Dicer (Homo sapiens), Q9UPY3 | cat-ELCCA pre-miR-21 Dicer processing; active compounds read high | 47,000 tested, 6% active | AID 1347074, 2019; in the data active = z-score above about 3, passing the limit was not always enough;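 note: plate controls were vehicle for no effect and no enzyme for full effect; higher signal means more uncleaved substrate so more Dicer inhibition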
Numbers without * were called inactive.

SMILES | Dicer inh
O=C(O)CC1CCCc2ccccc2C1O (stereo not drawn) | -0.93
c1cc2c(s1)SCc1cnc(C34CC5CC(CC(C5)C3)C4)nc1-2 | 1.1
O=C1c2ccccc2C(=O)c2c(NCCc3ccc(O)cc3)ccc(NCCc3ccc(O)cc3)c21 | -1.4
O=C(O)c1c2c(nc3ccc(F)cc13)CCCCC2 | -0.8
CC1CCC2C(=O)N(c3ccc(Cl)cc3)C(=O)C2C1 (stereo not drawn) | -1.5
CC(=O)Oc1cc2sc(=O)oc2c2ccccc12 | -4.4
Cc1ccc(Cl)cc1N1C(=O)CSCC1=O | 7.3
Cc1nc(N=Nc2ccc(S(=O)(=O)O)cc2S(=O)(=O)O)c(COP(=O)(O)O)c(C=O)c1O | 3.1*
COc1ccc(C2Nc3c(C)cccc3-c3cc(C)nn32)cc1 (stereo not drawn) | 0.76
O=C1ON(c2ccccc2)C(c2ccc3c(c2)OCO3)N1c1ccccc1 (stereo not drawn) | 3.2*
O=C(NC(c1ccccc1)c1ccc2cccnc2c1O)c1ccccc1 (stereo not drawn) | 6*
COc1cc(C2C(C(=O)c3cccs3)=C(O)C(=O)N2Cc2cccnc2)ccc1O (stereo not drawn) | -0.87
COc1cccc(C2c3c(oc4ccccc4c3=O)C(=O)N2c2ccccn2)c1 (stereo not drawn) | 1.9
CCn1c(NCc2c(O)ccc3ccccc23)nc2ccccc21 | -0.45
O=C(O)C(Cc1ccccc1)N1C(=O)C2CCCCC2C1=O (stereo not drawn) | 1.7
CN(C)c1ncnc2c1C(c1ccc(Br)cc1)c1c(ncnc1N(C)C)O2 | 5*
COc1ccc2c(c1)-c1c(sn(-c3cc(C)ccc3O)c1=S)C(C)(C)N2 | 1.9
Cc1cc(C)cc(Oc2coc3cc(O)ccc3c2=O)c1 | 4.3*
CCOC(=O)c1sc(SC(C)CC)c(C#N)c1-c1ccc(Cl)cc1 (stereo not drawn) | 0.13
COc1cc(/C=N/Nc2nc3c(c(=O)n(Cc4ccccc4)c(=O)n3C)n2C)ccc1O | -0.04
c1ccc(CSc2nc3ccccc3n2Cc2ccccn2)cc1 | 0.56
CCSc1ccc2c3c(cccc13)C(=O)N(NCCO)C2=O | -2
CC1=C(C(=O)OCC(C)C)C(c2cccc(F)c2)C2=C(CC(c3ccccc3)CC2=O)N1 (stereo not drawn) | 1.1
COc1ccc(OC)c(CN2CCN(Cc3ccc(SC)cc3)CC2)c1 | 2.2
CCCOC(=O)C1=C(C)NC2=C(C(=O)CC(c3ccc(Cl)cc3)C2)C1c1ccc(O)cc1 (stereo not drawn) | 4.7*
SMILES | Dicer inh
CC(=O)Nc1nc(C)c(Oc2ccc(Cl)cc2)c(=O)[nH]1 | -1.1
CN(/N=C/c1ccc(Cl)cc1)c1ncc(Cl)cc1C(F)(F)F | -0.11
COc1ccc(OCc2nnc(NC(=O)Nc3ccc(F)cc3)s2)cc1 | 1.9
O=C1c2cccc3c(Sc4ccccc4)ccc(c23)C(=O)N1Cc1ccccc1 | 5.2*
N#CC1=C2N=C(N)c3ccccc3N2C2=C(C(=O)CC(c3ccccc3)C2)C1c1cccs1 (stereo not drawn) | 3
CCOC(=O)NC(NC(C)c1ccccc1)(C(F)(F)F)C(F)(F)F (stereo not drawn) | -0.53
COCCOc1nc2c(c(=O)n(C)c(=O)n2C)n1CCc1ccccc1 | 1.6
COc1ccc(Nc2nc(C)nc(N)c2S(=O)(=O)c2ccccc2)cc1 | 1.6
COc1ccc(OCc2nc(C#N)c(NCc3ccc4c(c3)OCO4)o2)cc1 | 0.2
CSc1nc(/N=C/N(C)C)n2nc(-c3ccccc3)cc2n1 | -0.7
O=C(CN1C(=O)c2ccccc2C1=O)N1CC=C(c2ccccc2)CC1 | 0.32
CC(=O)Oc1cccc(OC(C)=O)c1[N+](=O)[O-] | -0.39
CCn1cc(C(=O)O)c(=O)c2cc(F)c(N3CCN(S(=O)(=O)c4ccc(Cl)cc4)CC3)cc21 | 3.5*
COc1ccc(CN2CCN(Cc3cc(OC)ccc3O)CC2)cc1 | 2.6
CC(C)OC(=O)c1ccc(COC(=O)CCc2nc3ccccc3[nH]c2=O)cc1 | 3.4*
Nc1nc(-c2cccs2)cs1 | -0.87
CN(C)c1ccc(C(O)C(=O)c2cccs2)cc1 (stereo not drawn) | 0.15
CC(Oc1ccccc1F)C(=O)Nc1nc2ccc(S(C)(=O)=O)cc2s1 (stereo not drawn) | -0.69
Cc1ccc(C(=O)/C=C/C=C/C=C/N(C)C)cc1 | 4.5*
Cc1ccc2ccc(C(Nc3ccccn3)c3ccccc3C)c(O)c2n1 (stereo not drawn) | 0.11
CN(C)c1ccc(/C=N/Nc2cnc3ccccc3n2)c(Cl)c1 | -0.01
O=S(=O)(Nc1cccc(-c2cn3ccccc3n2)c1)c1ccc(F)cc1 | 1.9
CC(C)S(=O)(=O)c1csc(NC(=O)Nc2ccc(Cl)cc2)c1 | 19
CCOC(=O)c1sc(-c2ccc(C)cc2)nc1O | -0.32
CC(C)(C)c1cc(C(=O)O)nn1-c1ccccc1 | 0.69
SMILES | Dicer inh
COC(=O)C1=C(C)Nc2nc3ccccc3n2C1c1cccc(OC)c1OC (stereo not drawn) | 0.07
COc1ccc(OCC(O)Cn2c(C)[n+](C)c3ccccc32)cc1 (stereo not drawn) | 3.8*
CCCCN1C(=O)C2CCC(=O)CC2C1=O (stereo not drawn) | 0.56
COc1ccc(OS(=O)(=O)c2cc(S(=O)(=O)Oc3ccc(OC)cc3)c(Cl)s2)cc1 | 0.72
CCOC(=O)C1=C(C)NC2=C(C(=O)CC(C)(C)C2)C1c1ccc(OC(C)=O)cc1 (stereo not drawn) | 6.8*
Cn1c(=O)n(CC(=O)O)c(=O)c2c1nc1n2CCN1c1ccc(F)cc1 | 5.4*
Cc1ccc(OC(C)(C)C(=O)O)c2c1CCC2 | -0.53
COc1ccccc1OCCN1CCN(C)CC1 | 4.8*
Cc1ccc(Cc2cc(-c3ccc(C)cc3)n[nH]c2=O)cc1 | -0.37
CN1CC(O)C(O)C(O)C1CO (stereo not drawn) | 0.83
O=C1Sc2ccc(S(=O)(=O)Nc3cccc(Cl)c3)c3cccc1c23 | 2.4
Cc1ccc2c(c1)C(C)(c1ccccc1)CC(C)(C)N2C(=O)CSc1nncn1C (stereo not drawn) | 5.6*
O=[N+]([O-])C1=Cc2c(ccc3ccccc23)OC1c1ccc(F)cc1 (stereo not drawn) | -3.3
c1n[nH]c(SCCCCCCSc2ncn[nH]2)n1 | -0.37
Cn1cnc(S(=O)(=O)Nc2cc(C(F)(F)F)ccc2N2CCOCC2)c1 | 1
COc1cc2c(cc1OC)-c1c(C#N)c(-c3ccc(C)cc3)c(C(=O)c3cccs3)n1CC2 | 6.2*
O=c1/c(=C\c2cccnc2)sc2n1C(c1ccccc1Cl)C1=C(N=2)c2ccccc2CC1 (stereo not drawn) | 1.4
CCN(CC)CCn1c(NCc2ccccc2O)nc2ccccc21 | 6.1*
Cc1ccc(C2C3=C(CC(C)(C)CC3=O)Nc3nc(C(F)(F)F)nn32)cc1 (stereo not drawn) | 1.2
O=C1CC(C(=O)Nc2ccc(F)c(Cl)c2)C2=C(CCCC2=O)N1 (stereo not drawn) | -0.97
Cc1ccc(-c2cc(Cc3cccs3)c(=O)[nH]n2)cc1 | 16
O=C(NCCCn1ccnc1)c1cc2nc(-c3ccc(Br)cc3)cc(C(F)(F)F)n2n1 | -0.99
O=C1C(c2cc(Cl)cc(Cl)c2)=C(O)c2ccccc21 | -0.75
CCCCCOC(=O)C1=C(C)NC2=C(C(=O)CCC2)C1c1ccccc1OCCC (stereo not drawn) | 0.33
c1ccc(Cn2c(NCc3ccco3)nc3ccccc32)cc1 | 3.7*
COc1cc(C2c3c(oc4ccc(F)cc4c3=O)C(=O)N2c2nccs2)ccc1OCCC(C)C (stereo not drawn) | 1.5

Bioassay records (PubChem)
